# Assays:
# Test in all cases: DAPPL (digital affinity profiling via proximity ligation, sequencing); 10 mM Tris-HCl pH 7.5, 50 mM NaCl, 1 mM DTT, 4% glycerol, room temperature, 30 min; GST-TFs on glutathione beads, 16-mer random dsDNA library, 0.1% formaldehyde crosslink after washing; high values mean tight binding
# FLI1 = biological target: T1, FLI1 (Homo sapiens, UniProt Q01543 1-452); settings: protein: recombinant; tags: N-terminal GST; dsDNA, one strand shown
# T1 sequence: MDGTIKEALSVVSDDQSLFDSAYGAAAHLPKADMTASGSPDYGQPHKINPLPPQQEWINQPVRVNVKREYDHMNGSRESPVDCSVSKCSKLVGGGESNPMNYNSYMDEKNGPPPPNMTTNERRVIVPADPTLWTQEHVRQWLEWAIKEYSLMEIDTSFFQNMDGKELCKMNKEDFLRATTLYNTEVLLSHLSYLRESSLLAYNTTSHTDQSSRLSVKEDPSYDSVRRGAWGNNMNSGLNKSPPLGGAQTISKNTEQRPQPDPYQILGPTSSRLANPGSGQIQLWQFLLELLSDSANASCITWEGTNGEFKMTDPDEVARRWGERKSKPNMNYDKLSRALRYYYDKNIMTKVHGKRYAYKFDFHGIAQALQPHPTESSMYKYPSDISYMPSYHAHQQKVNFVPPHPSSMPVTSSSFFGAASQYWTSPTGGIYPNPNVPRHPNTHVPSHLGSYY
# Procedure, shortened: (§1)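 The binding signal reported is, for every hexamer, its read frequency for a factor over its read frequency for the tag-only sample. Reads came from pools of yeast-expressed, GST-fused human transcription factors on glutathione beads, barcoded with DNA and mixed with that sample, which were incubated with 200 nmole of a random double-stranded 16-mer DNA library in Tris/NaCl/DTT/glycerol buffer at room temperature for 30 min. After washing, the pools were crosslinked with 0.1% formaldehyde, proximity-ligated with BsaI/T4 ligase for 1 h at 37 °C, PCR-amplified and sequenced on an Illumina NextSeq500.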
# ELK1 = biological target: T2, ELK1 (Homo sapiens, UniProt P19419 1-428); settings: protein: recombinant; tags: N-terminal GST; dsDNA, one strand shown
# T2 sequence: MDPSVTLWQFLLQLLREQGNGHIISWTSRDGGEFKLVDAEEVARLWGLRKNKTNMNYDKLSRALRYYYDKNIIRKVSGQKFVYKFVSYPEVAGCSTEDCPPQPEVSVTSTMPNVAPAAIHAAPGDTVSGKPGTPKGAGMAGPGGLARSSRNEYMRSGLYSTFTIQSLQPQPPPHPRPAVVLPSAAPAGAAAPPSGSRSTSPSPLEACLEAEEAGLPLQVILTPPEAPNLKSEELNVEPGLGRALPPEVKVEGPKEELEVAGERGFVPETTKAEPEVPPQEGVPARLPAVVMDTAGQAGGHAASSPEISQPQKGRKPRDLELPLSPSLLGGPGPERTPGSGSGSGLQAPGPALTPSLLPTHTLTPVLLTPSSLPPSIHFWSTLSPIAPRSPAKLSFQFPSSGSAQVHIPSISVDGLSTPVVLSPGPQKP
# Procedure, shortened: as §1
# GABPA = biological target: T3, GABPA (Homo sapiens, UniProt Q06546 1-454); settings: protein: recombinant; tags: N-terminal GST; dsDNA, one strand shown
# T3 sequence: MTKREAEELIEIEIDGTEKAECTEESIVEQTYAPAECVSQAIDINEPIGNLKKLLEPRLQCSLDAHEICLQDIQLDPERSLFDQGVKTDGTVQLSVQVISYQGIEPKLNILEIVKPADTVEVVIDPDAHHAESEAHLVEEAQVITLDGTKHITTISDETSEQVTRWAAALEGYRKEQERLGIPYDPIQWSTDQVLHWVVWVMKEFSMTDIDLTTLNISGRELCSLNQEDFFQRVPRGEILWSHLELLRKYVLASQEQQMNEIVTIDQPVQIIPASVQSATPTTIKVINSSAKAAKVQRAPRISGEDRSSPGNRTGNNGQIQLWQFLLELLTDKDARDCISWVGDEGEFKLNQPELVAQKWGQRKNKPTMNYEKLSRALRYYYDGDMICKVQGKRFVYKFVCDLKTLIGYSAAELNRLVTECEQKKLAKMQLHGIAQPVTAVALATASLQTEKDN
# Procedure, shortened: as §1
# ERG = biological target: T4, ERG (Homo sapiens, UniProt P11308 1-479); settings: protein: recombinant; tags: N-terminal GST; dsDNA, one strand shown
# T4 sequence: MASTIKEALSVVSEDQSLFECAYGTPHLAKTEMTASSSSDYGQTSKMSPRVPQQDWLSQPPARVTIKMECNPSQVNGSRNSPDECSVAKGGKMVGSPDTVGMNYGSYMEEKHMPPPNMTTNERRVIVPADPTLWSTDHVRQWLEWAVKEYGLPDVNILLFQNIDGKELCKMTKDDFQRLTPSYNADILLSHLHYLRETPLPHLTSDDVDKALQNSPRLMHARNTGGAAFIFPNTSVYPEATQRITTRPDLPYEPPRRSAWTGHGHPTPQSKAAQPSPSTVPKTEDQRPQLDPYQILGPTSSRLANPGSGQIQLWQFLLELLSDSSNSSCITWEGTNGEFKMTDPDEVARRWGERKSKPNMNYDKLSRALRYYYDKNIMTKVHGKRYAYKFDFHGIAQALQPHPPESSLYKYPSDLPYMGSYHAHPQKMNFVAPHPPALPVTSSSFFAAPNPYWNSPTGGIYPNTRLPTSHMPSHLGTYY
# Procedure, shortened: as §1
# ELF1 = ELF1 (Homo sapiens, UniProt P32519 1-619); settings: protein: recombinant; tags: N-terminal GST; dsDNA, one strand shown
# Procedure, shortened: as §1
# EHF = biological target: T5, EHF (Homo sapiens, UniProt Q9NZC4 1-300); settings: protein: recombinant; tags: N-terminal GST; dsDNA, one strand shown
# T5 sequence: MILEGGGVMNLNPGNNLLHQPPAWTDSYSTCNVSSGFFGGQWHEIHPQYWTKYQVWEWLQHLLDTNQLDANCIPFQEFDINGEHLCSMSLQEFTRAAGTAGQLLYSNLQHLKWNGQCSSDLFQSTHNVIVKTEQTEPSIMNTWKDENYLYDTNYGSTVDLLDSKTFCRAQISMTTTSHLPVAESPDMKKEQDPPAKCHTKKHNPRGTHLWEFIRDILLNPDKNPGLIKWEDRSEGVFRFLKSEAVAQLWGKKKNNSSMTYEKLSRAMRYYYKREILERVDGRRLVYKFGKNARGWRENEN
# Procedure, shortened: as §1
# SPI1 = SPI1 (Homo sapiens, UniProt P17947 1-270); settings: protein: recombinant; tags: N-terminal GST; dsDNA, one strand shown
# Procedure, shortened: as §1
# SPIB = SPIB (Homo sapiens, UniProt Q01892 1-262); settings: protein: recombinant; tags: N-terminal GST; dsDNA, one strand shown
# Procedure, shortened: as §1
# FEV = biological target: T6, FEV (Homo sapiens, UniProt Q99581 1-238); settings: protein: recombinant; tags: N-terminal GST; dsDNA, one strand shown
# T6 sequence: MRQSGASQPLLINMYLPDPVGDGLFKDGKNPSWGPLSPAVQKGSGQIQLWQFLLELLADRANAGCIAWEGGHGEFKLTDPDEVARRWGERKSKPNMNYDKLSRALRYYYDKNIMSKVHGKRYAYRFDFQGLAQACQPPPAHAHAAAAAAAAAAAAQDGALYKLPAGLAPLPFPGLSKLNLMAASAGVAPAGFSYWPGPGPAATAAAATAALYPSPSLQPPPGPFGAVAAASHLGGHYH
# Procedure, shortened: as §1
# ETV5 = ETV5 (Homo sapiens, UniProt P41161 1-510); settings: protein: recombinant; tags: N-terminal GST; dsDNA, one strand shown
# Procedure, shortened: as §1
# HSF1 = HSF1 (Homo sapiens, UniProt Q00613 1-529); settings: protein: recombinant; tags: N-terminal GST; chain copies: 3; dsDNA, one strand shown
# Procedure, shortened: as §1
# SPIC = biological target: T7, SPIC (Homo sapiens, UniProt Q8N5J4 1-248); settings: protein: recombinant; tags: N-terminal GST; dsDNA, one strand shown
# T7 sequence: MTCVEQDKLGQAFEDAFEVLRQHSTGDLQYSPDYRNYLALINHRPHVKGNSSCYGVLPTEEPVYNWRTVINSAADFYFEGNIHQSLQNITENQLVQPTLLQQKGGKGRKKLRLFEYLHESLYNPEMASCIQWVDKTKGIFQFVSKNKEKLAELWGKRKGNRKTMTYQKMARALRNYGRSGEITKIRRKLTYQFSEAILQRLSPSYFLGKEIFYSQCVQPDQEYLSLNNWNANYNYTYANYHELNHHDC
# Procedure, shortened: as §1
# ELF4 = ELF4 (Homo sapiens, UniProt Q99607 1-663); settings: protein: recombinant; tags: N-terminal GST; dsDNA, one strand shown
# Procedure, shortened: as §1
# ELK4 = biological target: T8, ELK4 (Homo sapiens, UniProt P28324-2 1-405); settings: protein: recombinant; tags: N-terminal GST; dsDNA, one strand shown
# T8 sequence: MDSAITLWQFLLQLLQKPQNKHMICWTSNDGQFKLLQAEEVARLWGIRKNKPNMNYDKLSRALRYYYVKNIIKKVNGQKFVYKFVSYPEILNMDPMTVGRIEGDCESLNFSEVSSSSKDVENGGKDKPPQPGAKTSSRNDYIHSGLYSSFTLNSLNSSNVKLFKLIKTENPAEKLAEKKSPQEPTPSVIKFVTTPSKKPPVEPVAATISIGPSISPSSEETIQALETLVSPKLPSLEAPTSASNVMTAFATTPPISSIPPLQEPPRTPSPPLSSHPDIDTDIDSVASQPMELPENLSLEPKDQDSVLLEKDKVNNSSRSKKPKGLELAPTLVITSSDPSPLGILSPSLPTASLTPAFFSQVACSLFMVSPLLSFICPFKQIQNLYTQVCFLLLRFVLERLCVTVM
# Procedure, shortened: as §1
# ETV2 = biological target: T9, ETV2 (Homo sapiens, UniProt O00321 1-342); settings: protein: recombinant; tags: N-terminal GST; dsDNA, one strand shown
# T9 sequence: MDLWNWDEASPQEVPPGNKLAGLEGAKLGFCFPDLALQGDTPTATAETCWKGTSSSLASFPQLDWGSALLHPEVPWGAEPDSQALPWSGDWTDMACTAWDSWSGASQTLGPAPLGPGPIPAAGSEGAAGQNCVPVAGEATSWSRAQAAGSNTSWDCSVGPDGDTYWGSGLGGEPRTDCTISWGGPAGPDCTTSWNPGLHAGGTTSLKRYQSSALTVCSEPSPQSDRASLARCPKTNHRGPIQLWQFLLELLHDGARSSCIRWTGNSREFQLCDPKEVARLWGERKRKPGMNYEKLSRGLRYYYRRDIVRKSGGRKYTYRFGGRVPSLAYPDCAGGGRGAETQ
# Procedure, shortened: as §1
# ELF3 = biological target: T10, ELF3 (Homo sapiens, UniProt P78545 1-371); settings: protein: recombinant; tags: N-terminal GST; dsDNA, one strand shown
# T10 sequence: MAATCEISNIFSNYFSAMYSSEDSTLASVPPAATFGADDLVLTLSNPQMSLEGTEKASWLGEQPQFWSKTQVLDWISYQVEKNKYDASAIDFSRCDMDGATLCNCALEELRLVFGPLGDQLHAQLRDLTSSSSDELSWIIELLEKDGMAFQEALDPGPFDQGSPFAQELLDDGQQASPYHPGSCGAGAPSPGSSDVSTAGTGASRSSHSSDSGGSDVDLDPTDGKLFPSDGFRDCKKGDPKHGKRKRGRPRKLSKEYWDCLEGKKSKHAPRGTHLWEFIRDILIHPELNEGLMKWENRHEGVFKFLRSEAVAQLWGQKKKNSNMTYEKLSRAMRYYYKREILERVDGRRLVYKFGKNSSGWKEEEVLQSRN
# Procedure, shortened: as §1
# CRX = CRX (Homo sapiens, UniProt O43186 1-299); settings: protein: recombinant; tags: N-terminal GST; dsDNA, one strand shown
# Procedure, shortened: as §1
# SPIB, sequence (Q01892 whole entry): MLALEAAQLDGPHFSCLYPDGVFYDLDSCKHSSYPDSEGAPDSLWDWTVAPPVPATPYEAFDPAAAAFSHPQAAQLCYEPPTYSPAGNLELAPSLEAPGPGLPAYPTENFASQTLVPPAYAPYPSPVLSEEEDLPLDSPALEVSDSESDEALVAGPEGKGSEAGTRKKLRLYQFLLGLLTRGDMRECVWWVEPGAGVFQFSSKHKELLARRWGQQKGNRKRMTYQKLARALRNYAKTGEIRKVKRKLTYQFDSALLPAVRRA
# ETV5, sequence (P41161 whole entry): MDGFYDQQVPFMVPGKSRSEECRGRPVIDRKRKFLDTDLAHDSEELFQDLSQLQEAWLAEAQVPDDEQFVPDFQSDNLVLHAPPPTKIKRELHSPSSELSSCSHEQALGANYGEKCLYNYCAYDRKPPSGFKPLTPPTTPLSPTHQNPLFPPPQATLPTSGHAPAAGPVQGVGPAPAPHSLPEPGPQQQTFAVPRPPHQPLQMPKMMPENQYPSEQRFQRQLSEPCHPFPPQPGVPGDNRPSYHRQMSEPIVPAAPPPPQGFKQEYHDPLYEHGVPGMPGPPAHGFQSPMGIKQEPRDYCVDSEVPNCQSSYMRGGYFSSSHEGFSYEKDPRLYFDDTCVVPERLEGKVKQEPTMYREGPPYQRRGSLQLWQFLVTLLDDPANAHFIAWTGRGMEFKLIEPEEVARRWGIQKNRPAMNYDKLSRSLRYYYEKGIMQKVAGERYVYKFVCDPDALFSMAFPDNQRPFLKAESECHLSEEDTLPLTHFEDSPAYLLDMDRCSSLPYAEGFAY
# CRX, sequence (O43186 whole entry): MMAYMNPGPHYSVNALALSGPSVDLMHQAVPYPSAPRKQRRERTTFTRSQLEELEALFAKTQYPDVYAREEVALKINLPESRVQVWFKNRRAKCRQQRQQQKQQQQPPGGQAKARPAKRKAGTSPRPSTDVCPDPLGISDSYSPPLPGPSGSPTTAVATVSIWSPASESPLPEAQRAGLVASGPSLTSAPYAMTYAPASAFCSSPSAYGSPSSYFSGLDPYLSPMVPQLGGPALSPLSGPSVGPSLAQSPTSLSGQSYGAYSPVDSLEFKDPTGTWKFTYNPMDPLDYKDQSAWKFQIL
# ELF1, sequence (P32519 whole entry): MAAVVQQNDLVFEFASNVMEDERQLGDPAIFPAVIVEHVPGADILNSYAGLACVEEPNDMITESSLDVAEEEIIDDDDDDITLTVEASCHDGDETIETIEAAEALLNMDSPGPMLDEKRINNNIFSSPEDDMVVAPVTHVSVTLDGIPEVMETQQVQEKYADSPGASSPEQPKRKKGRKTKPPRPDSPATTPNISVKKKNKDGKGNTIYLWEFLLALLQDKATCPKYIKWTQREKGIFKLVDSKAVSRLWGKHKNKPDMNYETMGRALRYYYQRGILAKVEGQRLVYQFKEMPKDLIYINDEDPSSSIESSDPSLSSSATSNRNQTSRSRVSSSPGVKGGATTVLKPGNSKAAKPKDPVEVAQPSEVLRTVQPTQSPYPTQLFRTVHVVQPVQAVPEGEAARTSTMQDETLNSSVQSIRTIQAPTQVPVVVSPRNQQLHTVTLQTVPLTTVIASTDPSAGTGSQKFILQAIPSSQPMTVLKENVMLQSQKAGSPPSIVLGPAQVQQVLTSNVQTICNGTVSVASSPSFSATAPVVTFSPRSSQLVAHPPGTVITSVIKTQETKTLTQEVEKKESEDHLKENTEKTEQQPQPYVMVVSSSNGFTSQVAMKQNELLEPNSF
# ELF4, sequence (Q99607 whole entry): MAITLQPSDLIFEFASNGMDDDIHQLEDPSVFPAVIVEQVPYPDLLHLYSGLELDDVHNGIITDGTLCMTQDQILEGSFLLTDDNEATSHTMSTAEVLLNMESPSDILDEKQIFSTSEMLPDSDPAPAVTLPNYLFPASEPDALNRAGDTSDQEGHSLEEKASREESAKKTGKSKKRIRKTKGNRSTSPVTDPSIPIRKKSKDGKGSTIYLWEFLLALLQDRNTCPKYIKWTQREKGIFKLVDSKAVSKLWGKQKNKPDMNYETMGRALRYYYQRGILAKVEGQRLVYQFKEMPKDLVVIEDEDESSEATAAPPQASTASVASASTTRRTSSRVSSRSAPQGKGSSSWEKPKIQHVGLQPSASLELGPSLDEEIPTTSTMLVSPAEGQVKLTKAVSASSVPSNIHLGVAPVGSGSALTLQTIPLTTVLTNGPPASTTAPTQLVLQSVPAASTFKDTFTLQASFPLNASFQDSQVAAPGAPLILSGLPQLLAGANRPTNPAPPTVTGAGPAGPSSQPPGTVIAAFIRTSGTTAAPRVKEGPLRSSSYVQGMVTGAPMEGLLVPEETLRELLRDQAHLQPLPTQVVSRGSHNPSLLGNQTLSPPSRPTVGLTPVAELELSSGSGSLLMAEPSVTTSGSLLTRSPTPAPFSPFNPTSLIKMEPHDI
# HSF1, sequence (Q00613 whole entry): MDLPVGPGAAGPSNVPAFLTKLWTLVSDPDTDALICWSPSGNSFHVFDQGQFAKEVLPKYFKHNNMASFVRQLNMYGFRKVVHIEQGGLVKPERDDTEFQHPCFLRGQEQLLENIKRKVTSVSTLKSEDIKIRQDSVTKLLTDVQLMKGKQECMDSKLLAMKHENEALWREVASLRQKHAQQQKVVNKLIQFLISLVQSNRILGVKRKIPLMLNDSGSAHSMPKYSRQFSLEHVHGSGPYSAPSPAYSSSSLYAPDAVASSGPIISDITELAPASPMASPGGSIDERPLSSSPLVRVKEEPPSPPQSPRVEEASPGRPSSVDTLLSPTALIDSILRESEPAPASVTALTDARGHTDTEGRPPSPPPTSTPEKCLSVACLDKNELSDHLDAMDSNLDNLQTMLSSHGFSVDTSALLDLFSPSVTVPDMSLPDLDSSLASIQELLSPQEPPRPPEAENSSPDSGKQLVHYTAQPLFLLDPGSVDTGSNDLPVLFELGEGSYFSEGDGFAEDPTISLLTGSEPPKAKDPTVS
sequence,measurement,setting,value
CCCCGA,binding signal,FLI1,"1.23 fold enrichment (6-mer frequency, TF over GST control)"
same,binding signal,ELK1,"1.2 fold enrichment (6-mer frequency, TF over GST control)"
same,binding signal,GABPA,"1.21 fold enrichment (6-mer frequency, TF over GST control)"
same,binding signal,ERG,"1.16 fold enrichment (6-mer frequency, TF over GST control)"
same,binding signal,ELF1,"1.16 fold enrichment (6-mer frequency, TF over GST control)"
same,binding signal,EHF,"1.14 fold enrichment (6-mer frequency, TF over GST control)"
same,binding signal,SPI1,"1.15 fold enrichment (6-mer frequency, TF over GST control)"
same,binding signal,SPIB,"1.23 fold enrichment (6-mer frequency, TF over GST control)"
same,binding signal,FEV,"1.18 fold enrichment (6-mer frequency, TF over GST control)"
same,binding signal,ETV5,"1.14 fold enrichment (6-mer frequency, TF over GST control)"
same,binding signal,HSF1,"1.28 fold enrichment (6-mer frequency, TF over GST control)"
same,binding signal,SPIC,"1.14 fold enrichment (6-mer frequency, TF over GST control)"
same,binding signal,ELF4,"1.29 fold enrichment (6-mer frequency, TF over GST control)"
same,binding signal,ELK4,"1.15 fold enrichment (6-mer frequency, TF over GST control)"
same,binding signal,ETV2,"1.24 fold enrichment (6-mer frequency, TF over GST control)"
same,binding signal,ELF3,"1.35 fold enrichment (6-mer frequency, TF over GST control)"
same,binding signal,CRX,"1.14 fold enrichment (6-mer frequency, TF over GST control)"
